Screening data deposited in PubChem BioAssay by National Center for Advancing Translational Sciences (NCATS).
HT1080NT lethal = kills 2HG-producing HT-1080-NT fibrosarcoma cells; HT-1080-NT fibrosarcoma viability, CellTiter-Glo ATP luminescence, 48 h; Potency, µM (top dose mostly 46.1 µM), most hits filed as cytotoxic; 360,000 tested, 1.6% active;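 note: NT is the 2HG producing partner of a matched IDH1 knockdown line; nearly all actives have a fitted effect of over 55% in size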
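Compounds were tested in concentration-response format on HT-1080-NT cells for 48 hours at 37 degrees C. Cell viability came from CellTiter-Glo luminescence; curves were classified by r2, response magnitude and activity.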
TDP1 cell noCPT = qHTS for Inhibitors of human tyrosyl-DNA phosphodiesterase 1 (TDP1): qHTS in cells in absence of CPT; DT40 Tdp1-/- hTDP1 cells, no CPT, ATP luminescence, 48 h; Potency, µM (doses to about 46.2 µM), most hits filed as inhibitors; 420,000 tested, 15% active; AID 686978, 2013; note: nearly all actives have a fitted effect of over 55% in size
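Seeded 400 DT40-hTDP1 cells/well (vehicle DMSO, no 20 nM CPT); pinned compounds; ≥48 hr at 37 °C; CellTiter-Glo luminescence as viability measure.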
HepG2 tox = kills HepG2 cells in TGF-b inhibitor counter-screen | HepG2 CAGA-GFP viability, ATP luminescence, 18 h | Potency, µM (titrated, usually from 46.1 µM), hits mostly cytotoxic | 410,000 tested, 0.76% active | AID 588856
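HepG2 CAGA-GFP cells (1000/well, DMEM with 1% FBS) received compound, then TGF-beta at 500 pg/mL final, and were incubated 18 hours at 37 degrees C. Viability was read by CellTiter-Glo luminescence. Media-only wells were set as complete cell-killing and DMSO as no toxicity.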
DT40 TDP1 CPT = DT40-hTDP1 cell growth loss with CPT | 420,000 tested, 12% active | AID 686979 | chicken DT40 Tdp1-/-;hTDP1 cells + 20 nM CPT, ATP luminescence, 48 h | Potency, µM (titrated, usually from 46.2 µM), hits mostly inhibitors; note: nearly all actives have a fitted effect of over 55% in size
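Chicken DT40 Tdp1-/- cells stably complemented with human TDP1 were seeded at 400 cells/well in medium containing 20 nM camptothecin, exposed to pin-transferred compounds, and grown at 37 °C for at least 48 hr. Viability was read as ATP luminescence.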
TGFb SMAD3 inh = blocks TGF-b signaling | 410,000 tested, 1.2% active | HepG2 CAGA-GFP TGF-b/SMAD3 reporter, GFP fluorescence, 18 h; TGF-beta stimulated, 500 pg/mL final | Potency, µM (top dose mostly 46.1 µM), usual class: inhibitors; note: nearly all actives have a fitted effect of over 65% in size
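Smad-responsive CAGA-GFP expression was quantified in HEPG2 cells exposed to compounds and 500 pg/mL final TGF-beta for 18 h at 37 degrees C; unstimulated wells defined full inhibition.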
HT1080 IDH1KD tx = HT-1080 IDH1 knockdown cell toxicity (counter line). HT-1080 IDH1 knockdown viability, ATP luminescence, 48 h. 360,000 tested, 2% active. Potency, µM (doses to about 46.1 µM), hits mostly cytotoxic
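In this qHTS, HT-1080 cells depleted of IDH1 are exposed for 48 h at 37 °C to compound titrations. Toxicity is scored from CellTiter-Glo luminescence, with DMSO as full viability and medium alone as none.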
Large screens that a line does not name were inactive. This is a sample that favours compounds with a hit; in the whole collection about 17% have one here. Calls come from the whole dose curve; as a rule, active = well fitted curve in the direction sought with a large enough effect; inconclusive = small, poorly fitted or top-dose-only effect, or another doubt; inactive = no such curve, though single readings can be large; an effect the other way counts as inactive or inconclusive.

CN1CCN(c2ccc(CNC(=O)C3Cc4c(-c5ccc(Cl)cc5)ccnc4O3)cc2)CC1 (stereo unspecified)	HT1080NT lethal inconclusive, TDP1 cell noCPT 16µM, DT40 TDP1 CPT inconclusive, TGFb SMAD3 inh inconclusive, HT1080 IDH1KD tx inconclusive
COc1ccc(C(=O)Nc2ccc(C3=NNC(=O)CC3C)cc2NC(=O)c2ccc(OC)cc2)cc1 (stereo unspecified)	TDP1 cell noCPT 23.1µM, DT40 TDP1 CPT inconclusive
Cc1ccc(S(=O)(=O)N2CCC(C(=O)N3CCc4ccccc43)CC2)cc1C	TDP1 cell noCPT 18µM, DT40 TDP1 CPT inconclusive
Brc1cccc(-c2nnc(-c3ccccc3)o2)c1	none
C(=C\c1ccccc1)/CN1CCN(C(c2ccccc2)c2nnnn2Cc2ccccc2)CC1 (stereo unspecified)	HT1080NT lethal inconclusive, TDP1 cell noCPT inconclusive, DT40 TDP1 CPT 29µM, TGFb SMAD3 inh inconclusive, HT1080 IDH1KD tx inconclusive
Cc1ccc(-c2cc(C(=O)OCn3nnc4ccccc4c3=O)c3ccccc3n2)cc1	TGFb SMAD3 inh inconclusive
O=C(O)c1ccc(S(=O)(=O)c2ccc3c(c2)C(=O)N(c2ccccc2[N+](=O)[O-])C3=O)cc1	none
COc1ccc(N=NC2C(=O)N(c3ccccc3)N=C2C)cc1 (stereo unspecified)	none
COc1ccc(Cl)cc1NC(=O)C1CCCN(S(=O)(=O)c2cccc3nonc23)C1 (stereo unspecified)	TDP1 cell noCPT inconclusive, DT40 TDP1 CPT inconclusive
CSC1=NC(C)(C)C=C(/C=C/c2ccc(Cl)cc2)N1	HT1080NT lethal 23.1µM, TDP1 cell noCPT 16.4µM, DT40 TDP1 CPT 20.6µM, TGFb SMAD3 inh inconclusive, HT1080 IDH1KD tx inconclusive
CCN1CCN(c2ccc(S(=O)(=O)N3CCCCC3)cc2NC(=O)/C=C/c2ccc(F)cc2)CC1	TDP1 cell noCPT inconclusive, DT40 TDP1 CPT inconclusive, TGFb SMAD3 inh inconclusive
CN(C)c1ccc(-c2sc(Nc3ccccc3)n[n+]2-c2ccc(F)cc2)cc1	TDP1 cell noCPT inconclusive, DT40 TDP1 CPT inconclusive
CC(C)Cc1ccc(CN2CCCC(NC(=O)CCCN3CCCC3=O)C2)cc1 (stereo unspecified)	TDP1 cell noCPT 21µM, DT40 TDP1 CPT inconclusive
O=C(NCCCN1CCOCC1)c1ccc(Sc2ccccc2Cl)c([N+](=O)[O-])c1	TDP1 cell noCPT inconclusive, DT40 TDP1 CPT inconclusive
CC1C(=O)N(Cc2ccc([N+](=O)[O-])cc2)c2ccccc2N1C(=O)C1CC1 (stereo unspecified)	TDP1 cell noCPT inconclusive, DT40 TDP1 CPT inconclusive
CC(=O)NC(C)(c1ccccc1)c1nc(-c2csc3ccccc23)cs1 (stereo unspecified)	HT1080NT lethal inconclusive, TDP1 cell noCPT 16µM, DT40 TDP1 CPT 21µM
COc1ccc(C(C(=O)NCc2ccccc2)N(C(=O)c2snc(C(N)=O)c2N)c2ccccc2OC)cc1 (stereo unspecified)	TDP1 cell noCPT inconclusive, DT40 TDP1 CPT inconclusive
CCOC(=O)c1ccc(N2C(=O)CC(N3CCCC(C)C3)C2=O)cc1 (stereo unspecified)	TDP1 cell noCPT inconclusive, DT40 TDP1 CPT 13µM
Cc1cccc(/C=N/NC(=O)c2cc(Br)ccc2O)n1	TDP1 cell noCPT inconclusive
COc1ccc2nc(Nc3nc(CSc4ccc(C)cc4)cc(=O)[nH]3)nc(C)c2c1	TDP1 cell noCPT 18µM, DT40 TDP1 CPT inconclusive
CN(C)CCCN(C(=O)c1ccc(S(=O)(=O)N2CCc3ccccc3C2)cc1)c1nc2c(F)cccc2s1	TDP1 cell noCPT inconclusive, DT40 TDP1 CPT inconclusive
CCC1CN(C(=O)N2CCC(C(=O)NCCc3ccc(OC)cc3OC)CC2)c2ccccc2O1 (stereo unspecified)	TDP1 cell noCPT inconclusive, DT40 TDP1 CPT 26µM
O=C(Nc1nc2c(Cl)cccc2s1)c1ccc([N+](=O)[O-])o1	TDP1 cell noCPT 16µM, DT40 TDP1 CPT 21µM
C=CCNC(=S)NNC(=O)c1cccn(Cc2ccc(Cl)cc2Cl)c1=O	TDP1 cell noCPT inconclusive, DT40 TDP1 CPT 16µM
